Laboratory results published in article PMC7862700, “An all-to-all approach to the identification of sequence-specific readers for epigenetic DNA modifications on cytosine”.

Legend:
Assay in all cases: DAPPL (digital affinity profiling via proximity ligation, sequencing); 10 mM Tris-HCl pH 7.5, 50 mM NaCl, 1 mM DTT, 4% glycerol, room temperature, 30 min; GST-TFs on glutathione beads, 16-mer random dsDNA library, 0.1% formaldehyde crosslink after washing; high values mean tight binding
HSF1 = HSF1 (Homo sapiens, UniProt Q00613 1-529); details: protein: recombinant; tags: N-terminal GST; chain copies: 3; dsDNA, one strand shown
How it was run: (§1)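 GST fusions of human transcription factors were expressed in yeast and captured with glutathione beads. Once given DNA barcodes and pooled alongside a tag-only sample, they were incubated for 30 min at room temperature with 200 nmole of a random double-stranded 16-mer DNA library in Tris/NaCl/DTT/glycerol buffer, then washed, crosslinked (0.1% formaldehyde), proximity-ligated, PCR-amplified and sequenced on an Illumina NextSeq500. The binding signal of each hexamer is its read frequency for a factor divided by its frequency for the tag-only sample.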

GABPA = molecular target: T1, GABPA (Homo sapiens, UniProt Q06546 1-454); details: protein: recombinant; tags: N-terminal GST; dsDNA, one strand shown
T1 sequence: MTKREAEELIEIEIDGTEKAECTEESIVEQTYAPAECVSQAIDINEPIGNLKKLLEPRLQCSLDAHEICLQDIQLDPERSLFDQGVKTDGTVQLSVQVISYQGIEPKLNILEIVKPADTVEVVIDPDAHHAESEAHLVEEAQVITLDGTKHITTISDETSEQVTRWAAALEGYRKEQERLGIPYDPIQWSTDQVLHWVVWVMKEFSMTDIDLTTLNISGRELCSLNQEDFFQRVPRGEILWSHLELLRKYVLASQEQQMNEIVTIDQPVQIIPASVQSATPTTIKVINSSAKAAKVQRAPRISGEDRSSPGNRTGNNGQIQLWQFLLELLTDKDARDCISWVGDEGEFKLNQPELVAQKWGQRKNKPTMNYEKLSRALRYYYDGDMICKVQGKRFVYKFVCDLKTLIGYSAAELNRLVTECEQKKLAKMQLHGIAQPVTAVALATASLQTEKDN
How it was run: as §1

ELF1 = ELF1 (Homo sapiens, UniProt P32519 1-619); details: protein: recombinant; tags: N-terminal GST; dsDNA, one strand shown
How it was run: as §1

EHF = molecular target: T2, EHF (Homo sapiens, UniProt Q9NZC4 1-300); details: protein: recombinant; tags: N-terminal GST; dsDNA, one strand shown
T2 sequence: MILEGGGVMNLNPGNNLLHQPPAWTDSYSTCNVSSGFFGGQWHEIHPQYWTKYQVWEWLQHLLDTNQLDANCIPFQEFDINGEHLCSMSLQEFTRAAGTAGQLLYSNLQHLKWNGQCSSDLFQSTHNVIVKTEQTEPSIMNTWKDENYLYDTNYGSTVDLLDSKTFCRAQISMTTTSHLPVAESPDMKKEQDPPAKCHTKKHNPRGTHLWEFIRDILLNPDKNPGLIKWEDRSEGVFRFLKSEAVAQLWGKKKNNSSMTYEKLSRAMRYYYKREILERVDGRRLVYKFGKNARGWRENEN
How it was run: as §1

SPIB = SPIB (Homo sapiens, UniProt Q01892 1-262); details: protein: recombinant; tags: N-terminal GST; dsDNA, one strand shown
How it was run: as §1

ELK3 = molecular target: T3, ELK3 (Homo sapiens, UniProt P41970 1-407); details: protein: recombinant; tags: N-terminal GST; dsDNA, one strand shown
T3 sequence: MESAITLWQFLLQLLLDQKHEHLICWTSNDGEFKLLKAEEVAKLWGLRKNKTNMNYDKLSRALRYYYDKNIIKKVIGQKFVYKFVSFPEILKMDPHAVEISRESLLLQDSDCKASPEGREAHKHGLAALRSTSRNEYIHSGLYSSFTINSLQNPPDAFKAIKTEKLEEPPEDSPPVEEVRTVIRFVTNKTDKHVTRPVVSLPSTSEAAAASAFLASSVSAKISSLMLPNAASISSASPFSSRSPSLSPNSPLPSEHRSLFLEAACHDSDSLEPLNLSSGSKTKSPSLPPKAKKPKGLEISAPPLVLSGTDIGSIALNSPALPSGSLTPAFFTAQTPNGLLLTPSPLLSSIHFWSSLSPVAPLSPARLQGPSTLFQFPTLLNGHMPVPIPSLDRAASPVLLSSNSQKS
How it was run: as §1

SPIC = molecular target: T4, SPIC (Homo sapiens, UniProt Q8N5J4 1-248); details: protein: recombinant; tags: N-terminal GST; dsDNA, one strand shown
T4 sequence: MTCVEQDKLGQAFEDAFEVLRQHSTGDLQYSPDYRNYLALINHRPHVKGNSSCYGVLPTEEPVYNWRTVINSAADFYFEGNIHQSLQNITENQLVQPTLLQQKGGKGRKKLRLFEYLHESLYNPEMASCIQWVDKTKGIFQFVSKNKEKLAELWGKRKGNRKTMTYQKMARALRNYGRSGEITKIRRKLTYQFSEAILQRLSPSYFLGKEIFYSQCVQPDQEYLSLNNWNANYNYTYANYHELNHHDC
How it was run: as §1

ELF4 = ELF4 (Homo sapiens, UniProt Q99607 1-663); details: protein: recombinant; tags: N-terminal GST; dsDNA, one strand shown
How it was run: as §1

ETV2 = molecular target: T5, ETV2 (Homo sapiens, UniProt O00321 1-342); details: protein: recombinant; tags: N-terminal GST; dsDNA, one strand shown
T5 sequence: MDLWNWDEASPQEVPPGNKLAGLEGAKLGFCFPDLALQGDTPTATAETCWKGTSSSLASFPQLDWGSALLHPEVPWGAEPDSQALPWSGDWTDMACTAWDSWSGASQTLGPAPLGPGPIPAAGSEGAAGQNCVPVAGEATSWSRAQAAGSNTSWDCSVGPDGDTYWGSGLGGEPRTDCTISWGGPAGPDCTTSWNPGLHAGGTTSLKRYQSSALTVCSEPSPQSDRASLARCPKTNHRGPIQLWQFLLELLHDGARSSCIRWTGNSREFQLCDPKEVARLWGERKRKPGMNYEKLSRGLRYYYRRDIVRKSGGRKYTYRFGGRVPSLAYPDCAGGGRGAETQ
How it was run: as §1

CRX = CRX (Homo sapiens, UniProt O43186 1-299); details: protein: recombinant; tags: N-terminal GST; dsDNA, one strand shown
How it was run: as §1

ETV1 = ETV1 (Homo sapiens, UniProt P50549 1-477); details: protein: recombinant; tags: N-terminal GST; dsDNA, one strand shown
How it was run: as §1

ERF = molecular target: T6, ERF (Homo sapiens, UniProt P50548 1-548); details: protein: recombinant; tags: N-terminal GST; dsDNA, one strand shown
T6 sequence: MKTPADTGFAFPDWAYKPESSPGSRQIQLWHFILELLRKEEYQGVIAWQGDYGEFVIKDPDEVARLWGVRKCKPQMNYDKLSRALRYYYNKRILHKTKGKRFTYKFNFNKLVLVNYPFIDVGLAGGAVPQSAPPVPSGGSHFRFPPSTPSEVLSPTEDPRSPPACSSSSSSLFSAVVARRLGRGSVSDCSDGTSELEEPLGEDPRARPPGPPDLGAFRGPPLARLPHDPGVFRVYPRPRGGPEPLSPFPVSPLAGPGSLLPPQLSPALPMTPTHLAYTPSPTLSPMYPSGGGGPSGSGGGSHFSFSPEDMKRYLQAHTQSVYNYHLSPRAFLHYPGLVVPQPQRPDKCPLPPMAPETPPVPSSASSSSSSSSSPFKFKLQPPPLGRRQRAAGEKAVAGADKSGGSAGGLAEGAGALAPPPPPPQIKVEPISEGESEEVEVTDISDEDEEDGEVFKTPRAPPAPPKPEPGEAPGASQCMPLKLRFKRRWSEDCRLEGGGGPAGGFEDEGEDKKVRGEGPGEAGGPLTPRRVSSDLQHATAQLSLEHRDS
How it was run: as §1

Sequence of HSF1 (Q00613 whole entry, the tested form may be a part): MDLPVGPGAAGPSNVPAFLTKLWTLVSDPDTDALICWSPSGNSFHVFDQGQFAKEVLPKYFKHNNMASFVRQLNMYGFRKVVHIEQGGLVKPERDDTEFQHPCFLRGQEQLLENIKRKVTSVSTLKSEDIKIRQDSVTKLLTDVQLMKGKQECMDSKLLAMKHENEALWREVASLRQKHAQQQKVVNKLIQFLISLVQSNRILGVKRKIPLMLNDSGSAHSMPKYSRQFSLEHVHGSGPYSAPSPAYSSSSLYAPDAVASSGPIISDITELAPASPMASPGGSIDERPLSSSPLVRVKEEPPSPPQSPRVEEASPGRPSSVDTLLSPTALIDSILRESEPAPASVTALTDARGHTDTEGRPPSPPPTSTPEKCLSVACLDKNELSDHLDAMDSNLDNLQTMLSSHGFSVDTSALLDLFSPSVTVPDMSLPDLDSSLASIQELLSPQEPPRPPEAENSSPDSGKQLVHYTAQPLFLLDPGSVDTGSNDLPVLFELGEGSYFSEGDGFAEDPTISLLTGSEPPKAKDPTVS
Sequence of ETV1 (P50549 whole entry): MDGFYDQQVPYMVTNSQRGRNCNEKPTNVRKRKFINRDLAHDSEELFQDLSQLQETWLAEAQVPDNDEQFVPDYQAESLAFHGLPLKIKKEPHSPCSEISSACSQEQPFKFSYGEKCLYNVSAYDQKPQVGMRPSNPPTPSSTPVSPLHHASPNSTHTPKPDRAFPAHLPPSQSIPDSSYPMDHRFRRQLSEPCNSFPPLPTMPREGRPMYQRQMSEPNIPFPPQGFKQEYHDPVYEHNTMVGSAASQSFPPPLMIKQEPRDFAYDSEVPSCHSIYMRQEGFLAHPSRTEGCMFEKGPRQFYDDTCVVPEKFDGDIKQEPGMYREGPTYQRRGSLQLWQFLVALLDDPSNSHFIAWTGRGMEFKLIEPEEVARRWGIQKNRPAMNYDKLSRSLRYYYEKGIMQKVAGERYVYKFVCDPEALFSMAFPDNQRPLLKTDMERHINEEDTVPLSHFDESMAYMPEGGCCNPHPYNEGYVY
Sequence of ELF1 (P32519 whole entry): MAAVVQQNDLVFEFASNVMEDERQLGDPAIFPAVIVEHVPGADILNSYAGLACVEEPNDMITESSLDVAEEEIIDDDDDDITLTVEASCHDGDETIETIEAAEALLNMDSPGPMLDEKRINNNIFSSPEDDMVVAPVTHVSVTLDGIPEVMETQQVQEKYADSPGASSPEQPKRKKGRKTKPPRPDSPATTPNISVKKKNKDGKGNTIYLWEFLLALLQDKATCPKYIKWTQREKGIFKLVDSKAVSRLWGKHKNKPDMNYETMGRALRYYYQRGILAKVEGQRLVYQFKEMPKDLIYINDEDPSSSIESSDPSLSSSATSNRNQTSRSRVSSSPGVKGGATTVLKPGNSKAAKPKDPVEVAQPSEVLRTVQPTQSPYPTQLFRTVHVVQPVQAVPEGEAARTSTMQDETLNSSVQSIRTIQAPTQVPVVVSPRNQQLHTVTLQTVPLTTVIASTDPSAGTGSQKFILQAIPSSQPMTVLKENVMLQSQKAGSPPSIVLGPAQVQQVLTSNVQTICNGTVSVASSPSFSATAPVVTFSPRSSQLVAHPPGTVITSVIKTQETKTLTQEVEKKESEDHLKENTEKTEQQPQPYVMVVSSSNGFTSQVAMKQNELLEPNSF
Sequence of SPIB (Q01892 whole entry): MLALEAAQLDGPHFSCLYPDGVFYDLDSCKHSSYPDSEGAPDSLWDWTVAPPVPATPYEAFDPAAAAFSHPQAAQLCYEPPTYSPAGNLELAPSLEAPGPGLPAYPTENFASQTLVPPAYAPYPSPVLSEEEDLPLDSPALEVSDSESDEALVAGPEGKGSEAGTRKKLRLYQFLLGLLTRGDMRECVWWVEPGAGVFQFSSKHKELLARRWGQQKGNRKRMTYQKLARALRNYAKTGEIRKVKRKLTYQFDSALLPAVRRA
Sequence of CRX (O43186 whole entry): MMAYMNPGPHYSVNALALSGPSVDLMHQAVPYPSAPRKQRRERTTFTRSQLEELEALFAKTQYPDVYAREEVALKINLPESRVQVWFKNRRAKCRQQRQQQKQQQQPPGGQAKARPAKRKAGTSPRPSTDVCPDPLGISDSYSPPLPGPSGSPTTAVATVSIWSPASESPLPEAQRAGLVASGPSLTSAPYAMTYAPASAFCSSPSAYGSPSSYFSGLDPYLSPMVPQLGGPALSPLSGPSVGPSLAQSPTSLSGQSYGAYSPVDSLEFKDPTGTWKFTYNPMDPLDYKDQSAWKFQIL
Sequence of ELF4 (Q99607 whole entry): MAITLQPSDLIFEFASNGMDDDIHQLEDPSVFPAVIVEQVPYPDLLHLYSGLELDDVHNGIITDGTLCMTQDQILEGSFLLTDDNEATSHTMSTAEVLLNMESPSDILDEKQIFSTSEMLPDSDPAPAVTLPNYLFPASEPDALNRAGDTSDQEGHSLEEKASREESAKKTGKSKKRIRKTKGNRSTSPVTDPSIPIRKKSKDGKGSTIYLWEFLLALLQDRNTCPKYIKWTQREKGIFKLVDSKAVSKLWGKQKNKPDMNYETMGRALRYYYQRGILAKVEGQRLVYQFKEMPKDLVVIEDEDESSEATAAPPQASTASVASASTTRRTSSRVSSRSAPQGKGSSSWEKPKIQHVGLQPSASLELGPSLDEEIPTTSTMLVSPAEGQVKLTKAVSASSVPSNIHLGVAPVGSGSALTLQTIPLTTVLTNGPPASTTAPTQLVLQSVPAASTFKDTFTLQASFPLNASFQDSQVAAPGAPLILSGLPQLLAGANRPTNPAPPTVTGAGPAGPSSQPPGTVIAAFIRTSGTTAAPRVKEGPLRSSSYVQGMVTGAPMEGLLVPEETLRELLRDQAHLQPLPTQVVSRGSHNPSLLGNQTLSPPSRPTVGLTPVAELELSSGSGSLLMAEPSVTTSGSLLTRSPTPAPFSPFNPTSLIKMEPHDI

Row | Sequence | binding signal (HSF1) | binding signal (GABPA) | binding signal (ELF1) | binding signal (EHF) | binding signal (SPIB) | binding signal (ELK3) | binding signal (SPIC) | binding signal (ELF4) | binding signal (ETV2) | binding signal (CRX) | binding signal (ETV1) | binding signal (ERF)
1 | TCCAGT | 1.01 fold enrichment (6-mer frequency, TF over GST control) | – | – | – | – | – | – | – | – | – | – | –
2 | TTAGCC | 1.45 fold enrichment (6-mer frequency, TF over GST control) | 1.01 fold enrichment (6-mer frequency, TF over GST control) | 1.06 fold enrichment (6-mer frequency, TF over GST control) | 1.03 fold enrichment (6-mer frequency, TF over GST control) | 1 fold enrichment (6-mer frequency, TF over GST control) | 1.02 fold enrichment (6-mer frequency, TF over GST control) | 1.04 fold enrichment (6-mer frequency, TF over GST control) | 1.01 fold enrichment (6-mer frequency, TF over GST control) | 1.06 fold enrichment (6-mer frequency, TF over GST control) | 2.22 fold enrichment (6-mer frequency, TF over GST control) | 1.02 fold enrichment (6-mer frequency, TF over GST control) | 1.07 fold enrichment (6-mer frequency, TF over GST control)
